Sampled rows, rich in hits. Any-hit rate of the full collection: about 0.95%.
Giardia FBPA inh-1 = Giardia lamblia aldolase inhibition. A8B2U2. purified Giardia FBPA. Potency, µM (highest dose often 59.6 µM), for inactives: top-dose activity, negative = inhibition, hits mostly inhibitors. actives 0.71% (n = 290,000). AID 2451; also: nearly all actives have a fitted effect of over 55% in size
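40 nM FBPA preincubated 10 min at RT with compound (up to 57.5 uM final), then substrate plus GAPDH/TPI/NAD/arsenate coupling and diaphorase/resazurin added. Fluorescence read after 20 min at RT, 525/598 nm.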
Tb PYK inh = inhibitors of Trypanosoma brucei pyruvate kinase; actives 0.12% (n = 410,000); TbPYK enzyme, Kinase-Glo Plus ATP luminescence, 45 min; Potency, µM (titrated, usually from 76.8 µM), inactives show top-dose activity, negative = inhibition, most hits filed as inhibitors; Q57TT1; also: nearly all actives have a fitted effect of over 50% in size
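Activity of T. brucei pyruvate kinase was followed by Kinase-Glo Plus luminescence after the enzyme reacted 45 min at room temperature with 130 uM ADP (final) and substrate. Test compounds were added before ADP at multiple concentrations.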
LmPK inh = inhibitors of Leishmania mexicana pyruvate kinase. Q27686. purified LmPK, Kinase-Glo ATP luminescence, 1 h. Potency, µM (top dose mostly 57.5 µM), for the others: at the highest dose activity change, negative = inhibition, usual class: inhibitors. actives 0.37% (n = 290,000). AID 1721
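Pyruvate kinase activity monitored as ATP production (luciferase luminescence). Conditions: 0.1 nM enzyme, 0.5 mM PEP, 0.1 mM ADP, 1 h, RT; normalized against uninhibited and no-enzyme wells.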
RE007 growth inh = less growth of the S. pombe RE007 Vpr strain; Potency, µM (top dose mostly 92.2 µM), without a hit: at the highest dose activity change, negative = less growth, actives largely listed as inhibitors; S. pombe RE007 Vpr strain, BacTiter-Glo ATP luminescence, 24 h; actives 0.21% (n = 360,000); active = well fitted falling curve with a large enough effect; inconclusive = small, poorly fitted or top-dose-only effect; inactive = no such curve, though single readings can be large or run the other way; also: nearly all actives have a fitted effect of over 50% in size
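Fission yeast RE007 carrying one integrated HIV-1 vpr copy, seeded at OD 0.01 in PMG+AL medium with 23 nL pinned compound. Grown 24 h at 30 degrees; viability read by BacTiter-Glo luminescence after 5 min.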
Giardia growth = Giardia lamblia growth inhibition. Potency, µM (highest dose often 57.5 µM), without a hit: top-dose activity change, negative = inhibition, usual class: inhibitors. shares compounds with Giardia FBPA inh-1. Giardia lamblia trophozoite growth inhibition. actives 5% (n = 1,500);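 also: trophozoites exposed to compound for 48 h at 37 °C; nearly all actives have a fitted effect of over 70% in size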
Mammalian tox = counter-screen for Giardia aldolase inhibitors: mammalian cell toxicity. shares compounds with Giardia FBPA inh-1. mammalian cell viability counter-screen, qHTS. Potency, µM (highest dose often 57.5 µM), without a hit: at the top dose viability change, negative = toxicity, most hits filed as inhibitors. actives 4% (n = 1,500). AID 2786;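 also: Chinese hamster ovary cells used as mammalian cytotoxicity surrogate; viability measured as cellular ATP by luminescence; compound exposure lasted 48 h before reading; nearly all actives have a fitted effect of over 60% in size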
Giardia FBPA inh-2 = confirmation of Giardia fructose-bisphosphate aldolase inhibitors; shares compounds with Giardia FBPA inh-1; purified Giardia aldolase enzyme activity, qHTS; Potency, µM (series often up to 57.5 µM), inactives show at the highest dose activity change, negative = inhibition, usual class: inhibitors; actives 5% (n = 1,500); also: nearly all actives have a fitted effect of over 45% in size
Rabbit aldolase = selectivity test for Giardia aldolase inhibitors: rabbit aldolase; shares compounds with Giardia FBPA inh-1; Rabbit muscle FBPA enzyme inhibition, selectivity counter-screen; Potency, µM (series often up to 57.5 µM), for inactives: at the top dose activity, negative = inhibition, usual class: inhibitors; actives 4% (n = 1,500); AID 2794; also: nearly all actives have a fitted effect of over 60% in size
Target sequence (P00883 whole entry, looked up): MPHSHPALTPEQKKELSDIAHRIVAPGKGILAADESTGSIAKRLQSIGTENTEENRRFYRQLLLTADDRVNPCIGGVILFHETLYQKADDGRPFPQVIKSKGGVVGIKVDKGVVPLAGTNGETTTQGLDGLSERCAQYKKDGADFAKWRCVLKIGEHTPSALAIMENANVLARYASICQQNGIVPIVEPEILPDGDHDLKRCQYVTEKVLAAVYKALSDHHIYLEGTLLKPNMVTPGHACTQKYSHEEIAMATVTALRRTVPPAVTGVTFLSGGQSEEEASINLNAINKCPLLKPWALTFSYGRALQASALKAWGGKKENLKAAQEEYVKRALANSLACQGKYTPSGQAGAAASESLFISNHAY
GAPDH counter = GAPDH inhibition flagged for Giardia aldolase hits | shares compounds with Giardia FBPA inh-1 | GAPDH coupling enzyme counterscreen, biochemical, qHTS | Potency, µM (doses to about 57.5 µM), for the others: top-dose activity change, negative = inhibition, usual class: inhibitors | actives 6% (n = 1,500) | AID 2795; also: nearly all actives have a fitted effect of over 55% in size
Numbers without * were called inactive; ? = inconclusive; . = not tested or not shown; [ ] = another dose, or the depositor's remark. Unless noted, calls follow the shape of the dose curve; as a rule, active = well fitted curve in the direction sought with a large enough effect; inconclusive = small, poorly fitted or top-dose-only effect, or another doubt; inactive = no such curve, though single readings can be large; an effect the other way counts as inactive or inconclusive. % is scaled to controls: 0 for no effect and ±100 for the full control effect; potency is read from the fitted curve at half-maximal effect.

SMILES	Giardia FBPA inh-1	Tb PYK inh	LmPK inh	RE007 growth inh	Giardia growth	Mammalian tox	Giardia FBPA inh-2	Rabbit aldolase	GAPDH counter
CS(=O)(=O)Nc1cccc(-c2ccc3ncnc(N4CCOCC4)c3c2)c1	5%	.	.	.	.	.	.	.	.
COC(=O)c1sc(NC(=S)NC(=O)c2cc(OC)c(OC)c(OC)c2)nc1C	3.2µM*	1%	-1%	-4%	2%[10.4 µM]	-8%	7%	7%	10%
COC(=O)c1ccc2nc(-c3ccco3)c(Cc3ccc(C)cc3)n2c1	.	?	.	-16%	.	.	.	.	.
CCCCOc1ccc(C(=O)Nc2cccc(C)n2)cc1	-2%	-11%	?	-23%	.	.	.	.	.
Cc1ccccc1-c1nc2ccccc2c(=O)n1/N=C/c1ccccc1[N+](=O)[O-]	4.5µM*	-16%	0%	-5%	10µM*	?	?	?	35µM*
CCN(CC)S(=O)(=O)c1ccc(C(=O)NC(=S)N(CCC#N)Cc2cccnc2)cc1	13µM*	?	-10%	-5%	?	5%	4%	5%	10%
O=C(NC(=S)N1CCN(C/C=C/c2ccccc2)CC1)c1cccnc1	11µM*	?	-3%	-17%	11%	10%	-3%	7%	-1%
O=[N+]([O-])c1cccc(/C=N/Nc2ccccn2)c1	-1%	-8%	-2%	4%	.	.	.	.	.
CCC(C)c1ccc(NC(=O)CN(C)CC(=O)Nc2cccc(OC)c2)cc1 (stereo unspecified)	16µM*	-1%	-5%	11%	?	3%	-7%	-3%	-3%
CN(C)S(=O)(=O)c1cccc(C(=O)NC(=S)N(CCC#N)Cc2cccnc2)c1	5.6µM*	-13%	0%	12%	6%[38.3 µM]	-6%	4%	2%	-6%
N#CCCN(Cc1ccccc1)C(=S)NC(=O)c1ccccc1	16µM*	?	?	10%	20%	5%	5%	7%	6%
COC(=O)[C@@H](N)CS	16µM*	2%	2%	-10%[18.4 µM]	3%[10.4 µM]	1%	4%	11%	13%
Cc1cc(Br)ccc1OCCOCCN1CCCC1	16µM*	11%	-5%	-2%	2%[10.4 µM]	-3%	-7%	6%	-11%
CC(=O)N1CCCc2ccc(NC(=O)c3ccc(C(F)(F)F)cc3)cc21	.	2%	.	.	.	.	.	.	.
CNC(=O)C1(C(F)(F)F)C/C(=C/CCO)CCCO1 (stereo unspecified)	-1%	.	.	.	.	.	.	.	.
CC(=O)Nc1ccccc1OCc1cc(=O)n2c3c(sc2n1)CCCC3	.	-4%	.	.	.	.	.	.	.
COC(=O)C1=C(C(=O)OC)[C@@H]2N(C)c3ccc(OC)cc3[C@@]23C[C@@H](C(=O)OC)N(S(=O)(=O)c2ccc(C#N)cc2)C3=N1	1%[12.9 µM]	.	0%[11.5 µM]	.	.	.	.	.	.
Cc1ccc(C2CC(c3ccco3)n3ncnc3N2)cc1 (stereo unspecified)	0%	-6%	0%	-21%	.	.	.	.	.
O=c1c(-c2cccs2)nc2cncnc2n1Cc1ccc(F)cc1	10%	.	.	.	.	.	.	.	.
O=c1c2sccc2[nH]c(=S)n1-c1ccccc1	18µM*	?	-21%	-11%	?	1%	-4%	-4%	4%
CC(C)OC(=O)CC1C(=O)NCCN1C(=S)NC(=O)CCc1ccccc1 (stereo unspecified)	-9%	-1%	4%	16%	.	.	.	.	.
Cc1ccc(-n2nc3c(=S)[nH]nc(C)c3c2C)cc1	25µM*	-6%	6%	-6%	-5%	-4%	5%	9%	16%

From PubChem BioAssay
